{"source": "the supplement of paper PMC12067093", "about": "“Discovery and optimisation of a covalent ligand for TRIM25 and its application to targeted protein ubiquitination” (Chemical Science, 2025)", "compound": "Cc1cc(ccc1-c1ccccc1)C(=O)N1CCCN(CC1)C(=O)CCl [compound 10]", "test": "probe-labelled cysteine peptide fold change vs DMSO (competition) (log2 fold change); higher = less target engagement (more negative = stronger competition)", "conditions": "THP-1, incubation time: 4 h", "note": "Targets with the largest changes are over-represented here; the source holds about 21,000 in all.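 Note: competitive profiling in live THP-1 cells: cysteine peptides tagged with an iodoacetamide desthiobiotin (IA-DTB) probe, intensity after compound treatment relative to DMSO-treated cells.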"}
{"target": "PSMC6_P62333_228_DHQPCIIFMDEIDAIGGR (UniProt P62333)", "values": [{"measurement": "probe-labelled cysteine peptide fold change", "setting": "10 µM", "result": -0.0612}, {"measurement": "probe-labelled cysteine peptide fold change", "setting": "50 µM", "result": 0.106}]}
{"target": "PRPS1_P60891_41_KFSNQETCVEIGESVR (UniProt P60891)", "sequence (P60891 whole entry, looked up)": "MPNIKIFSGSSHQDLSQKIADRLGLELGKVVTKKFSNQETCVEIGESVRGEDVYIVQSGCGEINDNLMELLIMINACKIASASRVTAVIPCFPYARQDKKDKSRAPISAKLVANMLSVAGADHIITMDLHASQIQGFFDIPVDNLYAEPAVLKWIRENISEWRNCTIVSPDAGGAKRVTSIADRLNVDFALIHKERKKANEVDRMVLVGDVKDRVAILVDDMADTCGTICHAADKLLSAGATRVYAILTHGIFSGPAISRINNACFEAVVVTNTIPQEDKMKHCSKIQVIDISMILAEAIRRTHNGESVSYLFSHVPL", "values": [{"measurement": "probe-labelled cysteine peptide fold change", "setting": "10 µM", "result": 0.0818}, {"measurement": "probe-labelled cysteine peptide fold change", "setting": "50 µM", "result": 0.329}]}
{"target": "RARS_P54136_34_NCGCLGASPNLEQLQEENLK (UniProt P54136)", "values": [{"measurement": "probe-labelled cysteine peptide fold change", "setting": "10 µM", "result": -0.247}, {"measurement": "probe-labelled cysteine peptide fold change", "setting": "50 µM", "result": -1.27}]}
{"target": "PRKDC_P78527_2093_DPTVHDDVLELEMDELNRHECMAPLTALVK (UniProt P78527)", "values": [{"measurement": "probe-labelled cysteine peptide fold change", "setting": "10 µM", "result": -0.156}, {"measurement": "probe-labelled cysteine peptide fold change", "setting": "50 µM", "result": -0.199}]}
{"target": "RECQL4_O94761_814_DGQPAHCHLFLQPQGEDLR (UniProt O94761)", "values": [{"measurement": "probe-labelled cysteine peptide fold change", "setting": "10 µM", "result": -0.0251}, {"measurement": "probe-labelled cysteine peptide fold change", "setting": "50 µM", "result": -0.0847}]}
{"target": "RANBP2_P49792_2982_VCANHVITK (UniProt P49792)", "values": [{"measurement": "probe-labelled cysteine peptide fold change", "setting": "10 µM", "result": 0.0357}, {"measurement": "probe-labelled cysteine peptide fold change", "setting": "50 µM", "result": 0.111}]}
{"target": "PSME1_Q06323_101_KKGEDEDKGPPCGPVNCNEK (UniProt Q06323)", "values": [{"measurement": "probe-labelled cysteine peptide fold change", "setting": "10 µM", "result": -0.428}, {"measurement": "probe-labelled cysteine peptide fold change", "setting": "50 µM", "result": -1.54}]}
{"target": "PRR14L_Q5THK1_1503_AQDPSSAGCDQIHGAFAK (UniProt Q5THK1)", "values": [{"measurement": "probe-labelled cysteine peptide fold change", "setting": "10 µM", "result": -0.388}, {"measurement": "probe-labelled cysteine peptide fold change", "setting": "50 µM", "result": -1.59}]}
{"target": "RNF114_Q9Y508_64_KPVCGVCR (UniProt Q9Y508)", "values": [{"measurement": "probe-labelled cysteine peptide fold change", "setting": "10 µM", "result": 0.0642}, {"measurement": "probe-labelled cysteine peptide fold change", "setting": "50 µM", "result": -0.0371}]}
{"target": "R3HCC1_Q9Y3T6_5_ALLCLDGVFLSSAENDFVHR (UniProt Q9Y3T6+R3HCC1)", "values": [{"measurement": "probe-labelled cysteine peptide fold change", "setting": "10 µM", "result": 0.242}, {"measurement": "probe-labelled cysteine peptide fold change", "setting": "50 µM", "result": 0.0812}]}
{"target": "RNF113A_O15541_202_WDYQPDICK<|>RNF113B_Q8IZP6_196_WDYQPDICK (UniProt Q8IZP6+O15541)", "values": [{"measurement": "probe-labelled cysteine peptide fold change", "setting": "10 µM", "result": -0.0623}, {"measurement": "probe-labelled cysteine peptide fold change", "setting": "50 µM", "result": -0.145}]}
{"target": "RHOC_P08134_20_TCLLIVFSK<|>RHOA_P61586_20_TCLLIVFSK<|>RHOB_P62745_20_TCLLIVFSK (UniProt P62745+P61586+P08134)", "values": [{"measurement": "probe-labelled cysteine peptide fold change", "setting": "10 µM", "result": -0.323}, {"measurement": "probe-labelled cysteine peptide fold change", "setting": "50 µM", "result": -0.507}]}
{"target": "PRKDC_P78527_1335_CTVVVR (UniProt P78527)", "values": [{"measurement": "probe-labelled cysteine peptide fold change", "setting": "10 µM", "result": 0.00715}, {"measurement": "probe-labelled cysteine peptide fold change", "setting": "50 µM", "result": 0.101}]}
{"target": "PRKDC_P78527_2342_KNILEESLCELVAK (UniProt P78527)", "values": [{"measurement": "probe-labelled cysteine peptide fold change", "setting": "10 µM", "result": -0.182}, {"measurement": "probe-labelled cysteine peptide fold change", "setting": "50 µM", "result": -0.0562}]}
{"target": "PTPN1_P18031_344_EETQEDKDCPIKEEK (UniProt P18031)", "values": [{"measurement": "probe-labelled cysteine peptide fold change", "setting": "10 µM", "result": -0.593}, {"measurement": "probe-labelled cysteine peptide fold change", "setting": "50 µM", "result": -1.57}]}
{"target": "RGPD3_A6NKT7_537_SWWDAVCTLIHR<|>RGPD8_O14715_537_SWWDAVCTLIHR<|>RGPD1_P0DJD0_528_SWWDAVCTLIHR<|>RGPD2_P0DJD1_536_SWWDAVCTLIHR<|>RANBP2_P49792_536_SWWDAVCTLIHR<|>RGPD4_Q7Z3J3_537_SWWDAVCTLIHR<|>RGPD6_Q99666_537_SWWDAVCTLIHR (UniProt Q7Z3J3+P49792+P0DJD1+Q99666+P0DJD0+O14715+A6NKT7)", "values": [{"measurement": "probe-labelled cysteine peptide fold change", "setting": "10 µM", "result": -0.451}, {"measurement": "probe-labelled cysteine peptide fold change", "setting": "50 µM", "result": -0.14}]}
{"target": "RFXANK_O14593_205_CVEALLAR (UniProt O14593)", "values": [{"measurement": "probe-labelled cysteine peptide fold change", "setting": "10 µM", "result": 0.0175}, {"measurement": "probe-labelled cysteine peptide fold change", "setting": "50 µM", "result": -0.265}]}
{"target": "PSMC1_P62191_58_LPLVTPHTQCR (UniProt P62191)", "sequence (P62191 whole entry, looked up)": "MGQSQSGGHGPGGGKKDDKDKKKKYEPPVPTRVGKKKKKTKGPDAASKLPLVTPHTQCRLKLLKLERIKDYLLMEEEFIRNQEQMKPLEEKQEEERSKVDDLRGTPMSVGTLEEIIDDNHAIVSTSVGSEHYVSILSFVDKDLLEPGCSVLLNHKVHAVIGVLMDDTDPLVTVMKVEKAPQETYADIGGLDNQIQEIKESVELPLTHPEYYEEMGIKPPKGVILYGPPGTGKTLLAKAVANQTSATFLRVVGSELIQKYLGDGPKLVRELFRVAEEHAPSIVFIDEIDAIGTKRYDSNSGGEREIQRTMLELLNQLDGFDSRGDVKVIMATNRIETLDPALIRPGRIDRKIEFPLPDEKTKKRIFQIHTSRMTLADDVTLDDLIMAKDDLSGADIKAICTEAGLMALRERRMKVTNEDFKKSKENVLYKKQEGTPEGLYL", "values": [{"measurement": "probe-labelled cysteine peptide fold change", "setting": "10 µM", "result": -0.0192}, {"measurement": "probe-labelled cysteine peptide fold change", "setting": "50 µM", "result": 0.104}]}
{"target": "RLF_Q13129_400_TIACLLPEDLEVRR (UniProt Q13129)", "sequence (Q13129 whole entry, looked up)": "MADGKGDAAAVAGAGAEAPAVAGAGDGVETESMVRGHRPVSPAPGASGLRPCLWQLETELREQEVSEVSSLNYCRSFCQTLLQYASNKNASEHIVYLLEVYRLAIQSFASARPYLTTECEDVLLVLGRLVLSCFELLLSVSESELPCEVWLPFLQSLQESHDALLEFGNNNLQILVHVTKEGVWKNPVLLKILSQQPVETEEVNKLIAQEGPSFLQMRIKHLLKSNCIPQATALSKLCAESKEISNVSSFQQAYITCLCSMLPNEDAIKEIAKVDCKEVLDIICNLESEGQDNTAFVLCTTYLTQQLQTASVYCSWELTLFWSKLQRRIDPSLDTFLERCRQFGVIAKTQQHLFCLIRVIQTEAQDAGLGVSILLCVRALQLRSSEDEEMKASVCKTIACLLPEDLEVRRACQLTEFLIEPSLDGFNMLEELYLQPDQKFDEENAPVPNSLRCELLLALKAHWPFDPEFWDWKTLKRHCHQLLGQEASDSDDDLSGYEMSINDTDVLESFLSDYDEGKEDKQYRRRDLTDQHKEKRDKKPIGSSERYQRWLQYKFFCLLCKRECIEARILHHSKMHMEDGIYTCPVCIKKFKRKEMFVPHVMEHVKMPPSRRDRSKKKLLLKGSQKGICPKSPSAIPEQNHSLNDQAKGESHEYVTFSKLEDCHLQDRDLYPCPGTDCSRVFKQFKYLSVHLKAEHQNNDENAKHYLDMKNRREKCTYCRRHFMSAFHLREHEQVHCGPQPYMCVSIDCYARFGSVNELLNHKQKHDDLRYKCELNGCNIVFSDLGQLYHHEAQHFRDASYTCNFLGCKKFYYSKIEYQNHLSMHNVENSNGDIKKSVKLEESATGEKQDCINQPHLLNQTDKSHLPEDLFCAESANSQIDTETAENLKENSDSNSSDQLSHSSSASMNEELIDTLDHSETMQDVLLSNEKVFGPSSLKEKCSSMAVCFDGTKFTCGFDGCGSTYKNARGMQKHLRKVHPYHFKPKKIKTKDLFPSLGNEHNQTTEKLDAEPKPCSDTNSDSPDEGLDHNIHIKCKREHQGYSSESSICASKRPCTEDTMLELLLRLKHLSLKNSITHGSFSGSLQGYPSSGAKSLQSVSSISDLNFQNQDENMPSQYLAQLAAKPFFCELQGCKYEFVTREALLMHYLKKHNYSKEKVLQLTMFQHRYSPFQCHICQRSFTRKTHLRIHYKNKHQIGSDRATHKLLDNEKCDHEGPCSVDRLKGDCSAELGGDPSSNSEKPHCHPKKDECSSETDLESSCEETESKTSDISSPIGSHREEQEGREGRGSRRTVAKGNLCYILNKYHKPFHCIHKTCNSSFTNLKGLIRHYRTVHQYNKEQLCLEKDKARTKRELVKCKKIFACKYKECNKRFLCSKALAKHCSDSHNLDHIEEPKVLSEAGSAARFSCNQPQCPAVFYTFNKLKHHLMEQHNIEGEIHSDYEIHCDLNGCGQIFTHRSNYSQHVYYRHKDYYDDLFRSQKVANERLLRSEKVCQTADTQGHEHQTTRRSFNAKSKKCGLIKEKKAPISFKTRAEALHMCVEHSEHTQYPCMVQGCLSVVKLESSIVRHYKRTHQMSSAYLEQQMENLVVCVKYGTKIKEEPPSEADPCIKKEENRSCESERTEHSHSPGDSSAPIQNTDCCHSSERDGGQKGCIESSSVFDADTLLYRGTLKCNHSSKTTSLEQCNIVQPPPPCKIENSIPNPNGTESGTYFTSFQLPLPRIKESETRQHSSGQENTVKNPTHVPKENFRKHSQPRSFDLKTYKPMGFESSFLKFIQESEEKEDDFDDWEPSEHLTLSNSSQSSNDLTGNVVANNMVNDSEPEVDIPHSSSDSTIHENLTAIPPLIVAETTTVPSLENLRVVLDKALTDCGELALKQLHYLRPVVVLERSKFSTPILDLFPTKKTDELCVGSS", "values": [{"measurement": "probe-labelled cysteine peptide fold change", "setting": "10 µM", "result": -0.0742}, {"measurement": "probe-labelled cysteine peptide fold change", "setting": "50 µM", "result": -0.58}]}
{"target": "RBM34_P42696_196_TVFVGNLPVTCNK (UniProt P42696)", "values": [{"measurement": "probe-labelled cysteine peptide fold change", "setting": "10 µM", "result": 0.0157}, {"measurement": "probe-labelled cysteine peptide fold change", "setting": "50 µM", "result": -0.186}]}
{"target": "RNF114_Q9Y508_160_NFDQEGLVEHCK (UniProt Q9Y508)", "values": [{"measurement": "probe-labelled cysteine peptide fold change", "setting": "10 µM", "result": 0.0873}, {"measurement": "probe-labelled cysteine peptide fold change", "setting": "50 µM", "result": 0.126}]}
{"target": "PUS7_Q96PZ0_319_CLMNFK (UniProt Q96PZ0)", "values": [{"measurement": "probe-labelled cysteine peptide fold change", "setting": "10 µM", "result": -0.0229}, {"measurement": "probe-labelled cysteine peptide fold change", "setting": "50 µM", "result": -0.239}]}
{"target": "RIF1_Q5UIP0_2450_LSCMANSVIK (UniProt Q5UIP0)", "sequence (Q5UIP0 whole entry, looked up)": "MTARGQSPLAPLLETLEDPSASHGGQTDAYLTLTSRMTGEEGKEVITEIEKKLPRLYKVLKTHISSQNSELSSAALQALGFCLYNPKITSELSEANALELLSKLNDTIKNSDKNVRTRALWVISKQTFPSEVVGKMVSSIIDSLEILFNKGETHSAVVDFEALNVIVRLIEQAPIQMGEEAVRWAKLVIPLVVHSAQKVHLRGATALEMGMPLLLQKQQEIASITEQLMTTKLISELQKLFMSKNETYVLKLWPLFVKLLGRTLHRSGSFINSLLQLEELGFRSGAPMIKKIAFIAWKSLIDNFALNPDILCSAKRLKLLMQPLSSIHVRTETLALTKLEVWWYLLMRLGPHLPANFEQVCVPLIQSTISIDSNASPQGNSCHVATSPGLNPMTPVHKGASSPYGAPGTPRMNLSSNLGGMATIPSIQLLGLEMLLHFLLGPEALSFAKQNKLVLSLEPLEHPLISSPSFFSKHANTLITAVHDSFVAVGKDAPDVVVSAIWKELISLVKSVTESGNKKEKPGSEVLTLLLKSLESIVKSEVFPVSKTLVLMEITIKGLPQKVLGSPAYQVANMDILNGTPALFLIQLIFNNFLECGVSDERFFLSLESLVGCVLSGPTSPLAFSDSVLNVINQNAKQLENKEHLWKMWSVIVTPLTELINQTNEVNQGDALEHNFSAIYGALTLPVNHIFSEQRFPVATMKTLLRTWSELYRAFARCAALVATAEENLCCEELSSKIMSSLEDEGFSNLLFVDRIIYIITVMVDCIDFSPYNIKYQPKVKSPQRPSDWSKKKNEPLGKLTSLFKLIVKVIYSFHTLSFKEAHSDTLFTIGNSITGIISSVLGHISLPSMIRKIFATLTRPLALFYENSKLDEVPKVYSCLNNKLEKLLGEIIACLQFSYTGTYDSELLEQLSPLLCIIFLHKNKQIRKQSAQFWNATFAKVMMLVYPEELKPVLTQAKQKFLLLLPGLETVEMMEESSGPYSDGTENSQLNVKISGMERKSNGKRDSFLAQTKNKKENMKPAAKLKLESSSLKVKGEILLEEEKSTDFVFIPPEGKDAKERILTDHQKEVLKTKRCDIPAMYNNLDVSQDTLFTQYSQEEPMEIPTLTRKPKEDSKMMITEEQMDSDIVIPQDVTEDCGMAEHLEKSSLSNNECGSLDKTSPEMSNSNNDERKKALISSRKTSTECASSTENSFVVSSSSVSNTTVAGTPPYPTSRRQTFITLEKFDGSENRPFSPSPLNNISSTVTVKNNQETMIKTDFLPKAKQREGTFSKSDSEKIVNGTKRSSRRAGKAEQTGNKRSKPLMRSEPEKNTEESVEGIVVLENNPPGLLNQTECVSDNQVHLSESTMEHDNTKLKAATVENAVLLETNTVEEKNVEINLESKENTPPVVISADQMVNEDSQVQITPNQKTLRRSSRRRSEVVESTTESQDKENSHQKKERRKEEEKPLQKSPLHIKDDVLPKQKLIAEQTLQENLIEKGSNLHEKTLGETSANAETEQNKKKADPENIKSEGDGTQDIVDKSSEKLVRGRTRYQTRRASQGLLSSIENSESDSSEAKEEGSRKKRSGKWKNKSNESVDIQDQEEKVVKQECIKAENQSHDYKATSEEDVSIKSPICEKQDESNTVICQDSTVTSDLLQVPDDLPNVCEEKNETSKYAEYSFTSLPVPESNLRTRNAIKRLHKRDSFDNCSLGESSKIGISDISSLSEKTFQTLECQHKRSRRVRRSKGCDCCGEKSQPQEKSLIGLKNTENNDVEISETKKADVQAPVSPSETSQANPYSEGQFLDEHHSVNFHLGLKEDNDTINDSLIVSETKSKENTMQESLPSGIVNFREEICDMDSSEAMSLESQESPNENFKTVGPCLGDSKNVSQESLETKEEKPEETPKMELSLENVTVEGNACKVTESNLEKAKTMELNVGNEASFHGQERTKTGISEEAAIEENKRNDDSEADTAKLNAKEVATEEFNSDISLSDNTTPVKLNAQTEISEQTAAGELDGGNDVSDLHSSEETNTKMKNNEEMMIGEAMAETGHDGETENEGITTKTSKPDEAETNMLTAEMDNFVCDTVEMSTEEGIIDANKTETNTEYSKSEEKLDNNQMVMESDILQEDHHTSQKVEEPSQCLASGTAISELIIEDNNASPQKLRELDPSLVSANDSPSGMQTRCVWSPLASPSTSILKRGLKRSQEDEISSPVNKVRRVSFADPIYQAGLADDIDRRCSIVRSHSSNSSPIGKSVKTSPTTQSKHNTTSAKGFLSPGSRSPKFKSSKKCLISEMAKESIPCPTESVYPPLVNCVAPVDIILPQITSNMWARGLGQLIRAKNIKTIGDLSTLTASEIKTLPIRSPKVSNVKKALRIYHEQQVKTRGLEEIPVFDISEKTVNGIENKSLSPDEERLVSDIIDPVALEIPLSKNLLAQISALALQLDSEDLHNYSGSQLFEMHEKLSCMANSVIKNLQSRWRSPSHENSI", "values": [{"measurement": "probe-labelled cysteine peptide fold change", "setting": "10 µM", "result": -0.0942}, {"measurement": "probe-labelled cysteine peptide fold change", "setting": "50 µM", "result": -0.14}]}
{"target": "RCHY1_Q96PM5_43_LCHDNNEDHQLDR (UniProt Q96PM5)", "values": [{"measurement": "probe-labelled cysteine peptide fold change", "setting": "10 µM", "result": 0.344}, {"measurement": "probe-labelled cysteine peptide fold change", "setting": "50 µM", "result": 2.12}]}
{"target": "RAD50_Q92878_133_CAEIDREMISSLGVSK (UniProt Q92878)", "values": [{"measurement": "probe-labelled cysteine peptide fold change", "setting": "10 µM", "result": -0.195}, {"measurement": "probe-labelled cysteine peptide fold change", "setting": "50 µM", "result": -0.429}]}
{"target": "PRKCQ_Q04759_193_QCNAAIHK (UniProt Q04759)", "values": [{"measurement": "probe-labelled cysteine peptide fold change", "setting": "10 µM", "result": -0.474}, {"measurement": "probe-labelled cysteine peptide fold change", "setting": "50 µM", "result": -0.576}]}
{"target": "RGS10_O43665_66_EFSEENVLFWLACEDFK (UniProt O43665)", "values": [{"measurement": "probe-labelled cysteine peptide fold change", "setting": "10 µM", "result": 0.332}, {"measurement": "probe-labelled cysteine peptide fold change", "setting": "50 µM", "result": 0.101}]}
{"target": "PSMB3_P49720_19_NCVAIAADRR (UniProt P49720)", "values": [{"measurement": "probe-labelled cysteine peptide fold change", "setting": "10 µM", "result": 0.0313}, {"measurement": "probe-labelled cysteine peptide fold change", "setting": "50 µM", "result": 0.234}]}
{"target": "RANBP2_P49792_1749_CIACQCPSK (UniProt P49792)", "values": [{"measurement": "probe-labelled cysteine peptide fold change", "setting": "10 µM", "result": 0.0505}, {"measurement": "probe-labelled cysteine peptide fold change", "setting": "50 µM", "result": 0.0953}]}
{"target": "RCSD1_Q6JBY9_181_RSQSDCGELGDFR (UniProt Q6JBY9)", "values": [{"measurement": "probe-labelled cysteine peptide fold change", "setting": "10 µM", "result": -0.852}, {"measurement": "probe-labelled cysteine peptide fold change", "setting": "50 µM", "result": -1.19}]}
{"target": "RHOT2_Q8IXI1_185_QLRPACAQALTR (UniProt Q8IXI1)", "values": [{"measurement": "probe-labelled cysteine peptide fold change", "setting": "10 µM", "result": -0.151}, {"measurement": "probe-labelled cysteine peptide fold change", "setting": "50 µM", "result": 0.0492}]}
{"target": "PRPF8_Q6P2Q9_2116_KFICISDLR (UniProt Q6P2Q9)", "values": [{"measurement": "probe-labelled cysteine peptide fold change", "setting": "10 µM", "result": 0.0139}, {"measurement": "probe-labelled cysteine peptide fold change", "setting": "50 µM", "result": 0.129}]}
{"target": "RBM4B_Q9BQ04_107_FEEYGPVIECDIVK<|>RBM4_Q9BWF3_107_FEEYGPVIECDIVK (UniProt Q9BWF3+Q9BQ04)", "values": [{"measurement": "probe-labelled cysteine peptide fold change", "setting": "10 µM", "result": 0.566}, {"measurement": "probe-labelled cysteine peptide fold change", "setting": "50 µM", "result": 0.744}]}
{"target": "PRPF4_O43172_441_RCVYTIPAHQNLVTGVK (UniProt O43172)", "values": [{"measurement": "probe-labelled cysteine peptide fold change", "setting": "10 µM", "result": -0.0522}, {"measurement": "probe-labelled cysteine peptide fold change", "setting": "50 µM", "result": -0.2}]}
